# Bioassay records from PubChem.
# In the library only some 3.9% were active in any assay of this set; here they are far more common.
# HepG2 viability = HepG2 cytotoxicity, counter-screen for TGF-b inhibitors. HepG2 CAGA-GFP viability, ATP luminescence, 18 h. Potency, µM (top dose mostly 46.1 µM), without a hit: top-dose activity change, negative = cytotoxicity, usual class: cytotoxic. actives 0.76% (n = 410,000)
#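 CellTiter-Glo luminescence gave cytotoxicity after 18 hours at 37 degrees C. The cells were HepG2 CAGA-GFP in 1% FBS DMEM, stimulated with 500 pg/mL TGF-beta after compound addition. %Activity was normalised to no-cell wells (complete cell-killing) and DMSO (no toxicity), and curves were fitted and classified.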
# HT1080-NT tox = kills 2HG-producing HT-1080-NT fibrosarcoma cells; Potency, µM (top dose mostly 46.1 µM), for the others: at the highest dose activity, negative = less viability, actives largely listed as cytotoxic; actives 1.6% (n = 360,000); HT-1080-NT fibrosarcoma viability, CellTiter-Glo ATP luminescence, 48 h;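 note: NT is the 2HG producing partner of a matched IDH1 knockdown line; 0% = DMSO-treated cells and -100% = media-only wells without cells; nearly all actives have a fitted effect of over 55% in size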
#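 Compounds were tested in concentration-response format on HT-1080-NT cells for 48 hours at 37 degrees C. Cell viability came from CellTiter-Glo luminescence; curves were classified by r2, response magnitude and activity.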
# HT1080 IDH1KD tx = HT-1080 IDH1 knockdown cell toxicity (counter line). HT-1080 IDH1 knockdown viability, ATP luminescence, 48 h. Potency, µM (doses to about 46.1 µM), inactives show top-dose activity, negative = toxicity, actives largely listed as cytotoxic. actives 2% (n = 360,000). AID 686971;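 note: 0% = DMSO wells and -100% = cell-free medium wells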
#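 CellTiter-Glo luminescence after 48 h compound exposure at 37 degrees C of IDH1-knockdown HT-1080 cells in 5% FBS RPMI. %Activity scaled between DMSO wells and cell-free media wells, with curves fitted and assigned curve classes.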
# ATXN2 expr inh = ATXN2 expression inhibition; HEK-293 ATXN2-luciferase reporter, luminescence, 24 h; actives 0.72% (n = 360,000); Potency, µM (series often up to 57 µM), for the others: at the highest dose activity change, negative = inhibition, actives largely listed as inhibitors; note: % is set by controls: 0 for no effect and ±100 for the full control effect; nearly all actives have a fitted effect of over 55% in size
#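 qHTS (up to 57 uM final) was run with 24 h compound exposure of reporter cells at 37 °C. Each well was multiplexed: SteadyGlo luminescence measured ATXN2-luciferase expression after a fluorogenic Gly-Phe-AFC viability readout (25 uM final).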
# S2 tox = reduces viability in counter-screen for ATXN expression inhibitors; Potency, µM (top dose mostly 56.7 µM), usual class: cytotoxic; S2 cells (HEK-293 line with an ATXN2-luciferase reporter) viability, CellTiter-Fluor protease fluorescence, 24 h; actives 0.49% (n = 400,000); AID 651635; note: nearly all actives have a fitted effect of over 40% in size
# TGFb SMAD3 inh = inhibitors of TGF-b signaling. Potency, µM (doses to about 46.1 µM), inactives show top-dose activity, negative = inhibition, most hits filed as inhibitors. AID 588855. HepG2 CAGA-GFP TGF-b/SMAD3 reporter, GFP fluorescence, 18 h; TGF-beta stimulated, 500 pg/mL final. actives 1.2% (n = 410,000); note: % is set by controls: 0 for no effect and ±100 for the full control effect; nearly all actives have a fitted effect of over 65% in size
#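 Read-out: total well GFP (ex488/em500-530) summed from mean per-cell fluorescence. Cells: HEPG2 CAGA-GFP, 1% FBS DMEM, 18 h at 37 degrees C with 500 pg/mL final TGF-beta. Unstimulated wells served as the full-inhibition control; stimulated DMSO wells = 0%.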
# An asterisk follows results filed as active; i = inactive; ? = inconclusive; . = no result given; [ ] = another dose, or the depositor's remark. Calls come from the whole dose curve; as a rule, active = well fitted curve in the direction sought with a large enough effect; inconclusive = small, poorly fitted or top-dose-only effect, or another doubt; inactive = no such curve, though single readings can be large; an effect the other way counts as inactive or inconclusive. Potency is the fitted concentration of half-maximal effect.
SMILES,HepG2 viability,HT1080-NT tox,HT1080 IDH1KD tx,ATXN2 expr inh,S2 tox,TGFb SMAD3 inh
CCOC(=O)c1ccc(N2CCN(c3cc(C)ccc3C)CC2)c(NC(=O)Nc2ccccc2)c1,-2.5%,.,.,.,.,-2.7%
CCOc1cc(/C=C2/C(=O)ON=C2C)ccc1OCc1ccccc1,-7.0%,11.1%,1.0%,-36.9%,?,-16.9%
CC(C)c1ccc(Cn2cnc3c(cnn3C(C)(C)C)c2=O)cc1,-12.6%,.,.,.,.,-7.8%
COc1ccc(CCNC(=O)CSc2nnc3ccccn23)cc1,3.0%,9.4%,11.6%,6.7%,i,0.447µM*
Cc1ccc(NC(=S)NCCSc2ccc(Cl)cc2)cc1,-12.1%,-18.2%,?,-21.1%,i,?
CC(C)C[C@H]1CN=C(Nc2ccccc2)N1CCCC1CCCC1,-99.3%,?,-27.0%,?,?,?
CCCCCCC[n+]1ccc(C)c2ccccc21,-4.3%,.,.,.,.,?
CC[C@]12c3[nH]c4ccc(Cl)cc4c3CCN1C(=O)[C@@H](CC(=O)NC/C=C(\C)CCC=C(C)C)C[C@@H]2C(=O)N1CCN(C(=O)c2ccco2)CC1,-18.3%,?,14.6µM*,?,?,?
Nc1ccc(C(=O)N/N=C/c2cn(Cc3ccccc3F)c3ccccc23)cc1,-16.0%,-25.7%,?,-25.8%,i,0.0%
Nc1c(N(CCC2=CCCCC2)C(=O)COc2ccc(F)cc2)c(=O)[nH]c(=O)n1Cc1ccccc1,8.91µM*,?,?,?,.,7.94µM*
Cc1ccc(-c2noc(-c3nnn(CC(=O)Nc4cc(C)cc(C)c4)c3N)n2)cc1,4.1%,.,.,.,.,.
C[C@@H](NC(=O)c1coc(=O)c(Br)c1)c1ccccc1,12.6µM*,9.2µM*,8.2µM*,?,?,?
CCOC(=O)CSC1=C(C#N)C(c2ccccc2OC)CC(=O)N1 (stereo unspecified),-4.9%,?,18.4µM*,-12.7%,i,-2.9%
CNc1nc(N/N=C/c2cc3c(cc2[N+](=O)[O-])OCO3)nc(Nc2ccccc2)n1,15.8µM*,?,?,.,28.2µM*,?
Cc1nc([N+](=O)[O-])cn1-c1ccc([N+](=O)[O-])cc1,.,.,.,4.9%,i,.
COc1cc(C=CC(=O)c2cc(OC)c(OC)c(OC)c2)cc(OC)c1OC,-77.3%,?,23.1µM*,?,?,11.2µM*
O=C(CCS(=O)(=O)c1ccccc1)N(CCCN1CCOCC1)c1nc2ccc(F)cc2s1,12.6µM*,?,?,?,.,?
CCOc1cc2[nH]c(=O)n(CCC(=O)NCCc3ccc(OC)c(OC)c3)c(=O)c2cc1OCC,2.7%,29.1µM*,?,4.8%,i,3.2%
COc1ccc2cc(C(=O)C3CCCN(C(=O)c4cnccn4)C3)ccc2c1 (stereo unspecified),1.0%,-9.6%,-1.1%,-27.0%,i,-8.3%
COC(=O)CC1COc2ccccc2N1S(=O)(=O)c1ccc(Br)cc1 (stereo unspecified),-6.9%,-10.3%,7.8%,.,i,15.9%
CCOC(=O)COc1cccc2c(=O)n(CC(N)=O)ccc12,-5.1%,7.0%,4.2%,-2.2%,i,-9.3%
CN(CC(=O)Nc1ccc(F)cc1)C(=O)c1cccc(NS(=O)(=O)c2ccccc2)c1,1.6%,2.7%,0.8%,11.6%,i,-1.2%
Clc1cccc(Cc2c(-c3ccco3)nc3ccc(Br)cn23)c1,-115.0%,?,16.4µM*,?,.,12.6µM*
C=CC[C@@H](CC(=O)N(CCO)Cc1ccccc1)C(=O)N[C@H](COC(=O)[C@@H](CC=C)Cc1ccc(F)cc1)c1ccccc1,-26.5%,-26.2%,-22.2%,?,22.4µM*,?
O=C(Nc1ccc(CN2CCOCC2)cc1)c1cc2ccccn2n1,-31.0%,3.7%,-6.0%,22.4µM*,i,-10.7%
SMILES,HepG2 viability,HT1080-NT tox,HT1080 IDH1KD tx,ATXN2 expr inh,S2 tox,TGFb SMAD3 inh
COc1cccc(NC(=O)CCc2nc(-c3cccs3)no2)c1,1.1%,7.31µM*,?,-15.7%,i,4.2%
COCCOC(=O)c1[nH]c2c(c1C)C(=O)CC(c1cc(OC)c(OC)c(OC)c1)C2 (stereo unspecified),-12.8%,-18.6%,-11.2%,-24.3%,i,-7.7%
c1ccc(CCNc2nc(-c3ccncc3)nc3ccccc23)cc1,-59.9%,?,4.11µM*,?,i,0.0%
CCCN1CCC(=NNc2ccc(S(=O)(=O)N3CCOCC3)cc2[N+](=O)[O-])CC1,14.1µM*,?,14.6µM*,-19.6%,i,-0.5%
N#Cc1c2c(c(Cl)n3c1nc1ccccc13)CCCC2,-7.4%,.,.,.,.,-2.9%
CCC(c1nnnn1-c1c(C)cccc1C)N1CCN(C/C=C/c2ccccc2)CC1 (stereo unspecified),-11.9%,18.4µM*,?,-33.5%,?,?
C(=C\c1ccnc2ccccc12)/c1ccc(N2CCNCC2)cc1,-48.7%,.,.,.,.,?
NC(=O)c1cccc2[nH]c(-c3ccc([C@H]4CCCN4)cc3F)nc12,.,.,.,-23.8%,.,.
O=C(NCc1ccco1)c1ccc(Cn2c(SCc3ccccc3F)nc3cccnc32)cc1,-35.9%,.,.,.,.,12.6µM*
COCc1ccc(CN2CCC(C(=O)Nc3cccc(-c4cccc(Cl)c4)c3)CC2)o1,-95.7%,14.6µM*,16.4µM*,?,?,?
FC(F)(F)c1cc(CCN2CCNC[C@@H]2CC2CCCCC2)cc(C(F)(F)F)c1,-100.2%,?,?,22.4µM*,.,?
Oc1ccc(/C=C/c2nc(-c3ccccc3O)n(-c3ccccc3)n2)c(O)c1,14.1µM*,.,.,.,.,11.2µM*
Cc1c(CCO)c(=O)n2c([nH]c3ccccc32)c1C#N,-12.7%,-1.8%,-8.0%,-18.1%,i,-3.8%
COc1cccc(-c2cnc3c(NC=O)cc(-c4cccc(C(=O)N(C)C)c4)cn23)c1,-38.6%,-20.9%,?,0.0%,i,3.55µM*
Cc1ccc(-c2csc(C(O)c3cccc(Cl)c3)n2)cc1C (stereo unspecified),-54.5%,?,?,-1.0%,i,12.6µM*
CS(=O)(=O)Nc1cccc(-c2cc(NC=O)c3ncc(-c4ccc(F)cc4)n3c2)c1,6.6%,11.6µM*,8.2µM*,?,?,?
CC(=O)Nc1ccn(C2OC(C(COC(C)=O)NC(=O)C3CCCN3C(=O)OC(C)(C)C)C(OC(C)=O)C2OC(C)=O)c(=O)n1 (stereo unspecified),0.5%,.,.,.,.,-5.1%
CCN(CC)c1ccc(NC(=O)c2cccc(F)c2)c(C)c1,-2.5%,?,16.4µM*,-6.5%,i,0.5%
